SMN2 splice up: SMN2 splice variant enhancement. HEK293 SMN2-luciferase splicing reporter, luminescence, 30-36 h. Potency, µM (top dose mostly 46.1 µM), without a hit: at the top dose activity change, positive = activation, hits mostly activators. 2.8% of 210,000 active. AID 1458; note: % of control where 0% means no effect; nearly all actives have a fitted effect of over 55% in size
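qHTS luciferase splicing reporter: luminescence rises when SMN2 exon 7 is included in transfected HEK293 cells. Compound exposure lasted 30-36 h at 37C, with 4.5 mM final sodium butyrate as control, followed by a ONE-Glo read.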
NPC1 prom act: NPC1 promoter activation. Huh7 NPC1 promoter luciferase reporter, 24 h. Potency, µM (titrated, usually from 9.22 µM), for the others: at the top dose activation, hits mostly activators. 2.4% of 320,000 active. AID 485313; note: % of control where 0% means no effect; nearly all actives have a fitted effect of over 60% in size
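Luminescence from an NPC1 promoter-driven luciferase reporter in stably transfected Huh7 cells was measured after 24 h compound treatment at 37 °C, followed by 10 min ambient incubation with luciferase detection reagent.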
FLuc modulator: firefly luciferase modulation, counter-screen for miR-21 project; P08659; purified FLuc, Km substrates, luminescence inhibition; Potency, µM (highest dose often 57.5 µM), for inactives: at the top dose activity change, negative = inhibition, usual class: inhibitors; 6.9% of 360,000 active;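 note: plate controls were vehicle for no effect and reference inhibitor for full effect; nearly all actives have a fitted effect of over 55% in size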
Target sequence (P08659 whole entry, looked up): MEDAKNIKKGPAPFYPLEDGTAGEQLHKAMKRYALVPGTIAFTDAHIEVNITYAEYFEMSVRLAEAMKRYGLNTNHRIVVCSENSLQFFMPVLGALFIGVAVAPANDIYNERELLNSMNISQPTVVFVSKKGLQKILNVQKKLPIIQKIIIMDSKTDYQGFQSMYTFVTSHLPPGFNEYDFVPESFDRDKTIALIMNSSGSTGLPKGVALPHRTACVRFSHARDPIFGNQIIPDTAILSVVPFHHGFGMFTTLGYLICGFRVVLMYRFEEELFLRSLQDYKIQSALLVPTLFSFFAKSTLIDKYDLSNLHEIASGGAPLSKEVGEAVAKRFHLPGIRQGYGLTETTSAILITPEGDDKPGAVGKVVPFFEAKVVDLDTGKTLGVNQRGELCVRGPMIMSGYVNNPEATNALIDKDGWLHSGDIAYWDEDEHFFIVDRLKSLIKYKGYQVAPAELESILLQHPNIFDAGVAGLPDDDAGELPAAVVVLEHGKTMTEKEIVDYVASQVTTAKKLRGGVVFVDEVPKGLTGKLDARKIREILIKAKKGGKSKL
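Purified P. pyralis luciferase (10nM final) with 10uM D-luciferin and 10uM ATP (Km levels) in 50mM Tris acetate pH 7.5, 10mM Mg acetate, 0.01% Tween-20, 0.05% BSA; qHTS 6-point titration, ~60 µM downward; luminescence read.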
Rab9 promoter act: activators of Rab9 promoter; Huh7 Rab9 promoter-luciferase reporter, luminescence, 24 h; Potency, µM (highest dose often 9.22 µM), without a hit: at the highest dose activation, negative = inhibition, most hits filed as activators; 2.8% of 320,000 active; note: % of control where 0% means no effect; nearly all actives have a fitted effect of over 60% in size
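Luminescence from Amplite-detected luciferase (10 minutes, ambient) reports Rab9 promoter activation. Before that, stable Rab9-luciferase Huh7 cells (1500/well, reduced-serum OP-MEM I plus 10% FBS) were exposed to compound for 24 hours at 37C.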
ELG1 genotoxic: inducers of genotoxicity in HEK293T ELG1-luciferase cells | HEK293T ELG1-luciferase reporter, luminescence, 16 h | Potency, µM (series often up to 46 µM), without a hit: top-dose activity change, positive = activation, actives largely listed as activators | 1.3% of 330,000 active; note: % of control where 0% means no effect; nearly all actives have a fitted effect of over 60% in size
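Luminescence read-out: rising ELG1-luciferase signal, reflecting elevated ELG1 protein under genetic stress, flags genotoxic compounds. Cells were treated for 16 hr at 37 °C before ONE-Glo detection.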
KinaseGlo FLuc: blocks Kinase-Glo luciferase, a counter-screen artifact | Q27757 | Kinase-Glo luciferase, ATP luminescence, 8 min | Potency, µM (top dose mostly 38.3 µM), for the others: at the highest dose activity change, negative = inhibition, hits mostly inhibitors | 0.28% of 200,000 active; note: % is set by controls: 0 for no effect and ±100 for the full control effect; nearly all actives have a fitted effect of over 60% in size
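Light output from Kinase-Glo luciferase with luciferin and 10 uM ATP in 50 mM imidazole pH 7.2, KCl, MgCl2, Tween 20, BSA; compound pin-delivered, 8-min ambient incubation, then luminescence read.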
* marks the source's active call; other numbers are inactive results; ? = inconclusive; . = no result given; [ ] = remark or other dose. The list is not random: actives were taken first. Their share in the collection is about 7.3%. Calls come from the whole dose curve; as a rule, active = well fitted curve in the direction sought with a large enough effect; inconclusive = small, poorly fitted or top-dose-only effect, or another doubt; inactive = no such curve, though single readings can be large; an effect the other way counts as inactive or inconclusive. Potency is the fitted concentration of half-maximal effect.

SMILES	SMN2 splice up	NPC1 prom act	FLuc modulator	Rab9 promoter act	ELG1 genotoxic	KinaseGlo FLuc
Cc1ccc(NC(=O)Cn2c(=O)n(Cc3ccco3)c(=O)c3sc4ccccc4c32)cc1C	6.7%	.	-0.2%	.	.	.
COc1cc2c(cc1O)-c1ccccc1CN(C)C2	14.2%	.	.	.	.	-0.7%
FC(F)(F)C1=Nc2cccc3cccc(c23)N1	.	-0.4%	?	-0.1%	-2.4%	.
COc1cccc(CS(=O)(=O)c2nnnn2-c2ccccc2)c1	8.9%	.	.	.	.	-0.3%
O=C(N/N=C/c1cccc(Oc2ccccc2)c1)c1ccncc1	?	1.4%	?	13.7%	-3.4%	-2.5%
Cc1cc(C)n(-c2nnc(NC34CC5CC(CC(C5)C3)C4)nn2)n1	11.2µM*	2µM*	2.39µM*	3.55µM*	?	-1.7%
CCN(CC)CCCn1c(-c2ccccc2)nc2c(NCCOC)nc(C)nc21	-0.8%	.	.	.	.	-1.6%
COc1c(C)cccc1C(=O)Nc1ccc(N2CCOCC2)c(Cl)c1	11.2µM*	1.58µM*	6.75µM*	3.16µM*	8.2µM*	-6.7%
Cn1c(-c2ccc(F)cc2)cnc1SCC(=O)Nc1ccccc1N1CCOCC1	12.6µM*	1.58µM*	0.953µM*	1.26µM*	1.84µM*	-6.8%
Cc1ccc(CSCCNC(=O)C2CCN(S(=O)(=O)Cc3ccccc3)CC2)cc1	.	.	-5.0%	.	.	.
C/C(=N\NC(=O)c1ccc2c(c1)OCO2)c1ccc(C(=O)O)s1	.	-0.4%	?	1.0%	2.4%	-21.7%
COc1ccc(C)cc1NC(=O)c1nn(-c2ccccc2)cc1OC	.	-13.4%	?	-5.5%	-16.5%	.
Cc1ccc(NC(=O)CN2C(=O)CCn3nc(-c4cccn4C)cc32)cc1	.	.	3.5%	.	.	.
O=C(CSc1ncn[nH]1)Nc1ccccc1-c1ccccc1	-5.2%	-7.3%	-3.8%	-0.1%	0.0%	1.3%
Nc1ccc(-c2cc3ccccc3oc2=O)cc1	.	-20.2%	21.3µM*	-11.3%	4.3%	.
Cc1ccc(NC(=O)Nc2ccc3c(c2)N(C)C(=O)CS3)nc1	?	0.5%	-3.0%	4.2%	9.0%	1.0%
Cc1cc(/C=C2\C(=O)NN(c3ccccc3)C2=O)c(C)n1-c1ccccc1O	.	2.82µM*	1.35µM*	2.82µM*	?	.
O=C(CCCOc1ccccc1)N1CCN(c2ccc(F)cc2)CC1	-4.1%	24.7%	26.9µM*	27.0%	?	17.4%
Cc1ccc(C)c(Cn2c(=O)n(CCCC(=O)NCc3ccc4c(c3)OCO4)c(=O)c3sccc32)c1	-2.2%	.	-15.1%	.	.	.
CCOC(=O)c1ccc(N2C(=O)c3n[nH]c(-c4ccco4)c3C2c2ccccc2OC)cc1 (centres undefined)	-1.2%	.	-9.5%	.	.	.
O=C1NC(=O)/C(=C/c2ccc(O)cc2)S1	.	29.8%	15.1µM*	?	?	3.7%
Nc1ccc2oc(=O)c(-c3ccccc3)cc2c1	.	?	?	19.1%	?	.
Cc1nc2nc(-c3ccc(Cl)cc3)cn2nc1C	0.708µM*	?	1.07µM*	0.355µM*	?	?
O[C@H]1[C@H]2c3cc4c(cc3CN3CCC(=C[C@@H]1O)[C@H]23)OCO4	-55.1%	.	.	.	.	.
CCN(c1ccc(Cl)cc1)S(=O)(=O)c1nnc(NC(=O)C2CCCCC2)s1	.	.	6.4%	.	.	.
SMILES	SMN2 splice up	NPC1 prom act	FLuc modulator	Rab9 promoter act	ELG1 genotoxic	KinaseGlo FLuc
Cn1c2ccccc2c2cc(/C=N/NC(=O)c3ccc(N)cc3)ccc21	.	-1.9%	10.7µM*	11.8%	-13.6%	.
COc1cc(C(=O)Nc2ccc3c(c2)nc(C)n3C)cc(OC)c1OC	.	-27.5%	21.3µM*	-17.5%	?	.
CC[C@H]1[C@@H]2C=C[C@@H]3[C@H]4C/C=C\C(=O)NCCC[C@@H]5NC(=O)C(=C5O)C(=O)CC[C@@H]4C[C@@H]3[C@H]2C[C@H]1C	-68.4%	.	.	.	.	.
O=C(COc1ccc(Cl)cc1Cl)N/N=C/c1ccc[nH]1	.	-44.0%	13.5µM*	-52.3%	8.9%	.
COC(=O)N1CCC[C@@]2(CCN(C(=O)Nc3cccc(C#N)c3)C2)C1	-11.2%	.	.	.	.	-8.9%
Cc1cccc(N=Nc2ccc(O)c3ncccc23)c1	-50.8%	13.2%	10.7µM*	-3.2%	11.6µM*	-8.0%
COc1ccccc1C(=O)c1cc2ccc(O)cc2oc1=O	9.0%	0.1%	-11.5%	-3.3%	-1.6%	-1.2%
CC(=O)c1ccc(Nc2ncnc3c2oc2ccccc23)cc1	1.58µM*	1.41µM*	?	?	2.06µM*	-7.8%
COc1cc(-c2noc(C)c2C#CC2(N)CCCCC2)cc(OC)c1OC	.	1.1%	1.4%	4.2%	4.8%	.
COc1ccc2[nH]c(C(=O)Nc3cccc(C)n3)cc2c1	.	0.631µM*	1.2µM*	0.501µM*	?	.
O=C(Cn1c(SCc2ccccc2F)nc2cccnc21)Nc1ccc(F)c(Cl)c1	.	.	26.9µM*	.	.	.
Cn1c2ccccc2c2cc(/C=N/NC(=O)c3ccccc3F)ccc21	.	-10.2%	7.57µM*	12.8%	-10.8%	.
Fc1ccc(-c2nc3ccncc3[nH]2)cc1	9.8%	22.8%	?	19.9%	6.4%	?
NS(=O)(=O)c1ccc2nc(NC(=O)c3ccncc3)sc2c1	.	17.9%	6.75µM*	23.1%	12.4%	.
Cc1cccc(CN2C(=O)CC(c3ccc(Cl)cc3)c3c(C)nn(-c4nc(C)cc(C)n4)c32)c1 (centres undefined)	.	.	-2.4%	.	.	.
Cc1ccc(CCNC(=O)CCn2nc(-c3ccc(Cl)cc3)ccc2=O)cc1	.	.	0.1%	.	.	.
C=CCn1c(C)cc(C(=O)CSc2nc3ccccc3[nH]2)c1C	-58.7%	0.126µM*	0.301µM*	0.316µM*	?	-7.1%
O=C(Nc1nnc(-c2ccc3c(c2)CCCC3)o1)c1ccc(Cl)cc1Cl	-9.3%	-10.1%	-0.2%	-1.7%	-24.3%	2.3%
O=C(COc1cccc(NC(=O)c2ccco2)c1)c1ccccc1	-31.5%	7.0%	16.9µM*	10.2%	0.1%	-5.6%
